{"source": "PubChem BioAssay (Tox21)", "note": "Inconclusive results are not listed. A number with no mark means an inactive call. Calls follow the shape of the full dose curve. % is scaled to controls: 0 for no effect and ±100 for the full control effect."}
{"assay": "qHTS assay to identify small molecule agonists of H2AX - cell viability counter screen (AID 1224847); also: top concentration of the series differs between compounds; nearly all actives have a fitted effect of over 30% in size", "details": "CHO-K1 viability, CellTiter-Glo luminescence, 3 h; series mostly up to 154 µM; activity change, negative = cytotoxicity: at the top concentration", "source_text": "National Center for Advancing Translational Sciences [NCATS]\nNIH Chemical Genomics Center [NCGC]\nU.S. Environmental Protection Agency [EPA]\nNational Institutes of Environmental Health Sciences [NIEHS]\nNational Toxicology Program [NTP]\nU.S. Food and Drug Administration [FDA]\nHTRF phospho-H2AX (Ser139) assay (Cisbio Bioassays, US) enables the quantitative detection of the histone variant H2AX when phosphorylated on serine 139. When double-stranded DNA breaks, either by ionizing radiation or endogenous physiological processes, H2AX becomes phosphorylated at Ser139. This phospho-Ser139 serves as a sensitive biomarker for the detection of such breaks, localizing the site of DNA repair. So, HTRF phospho-H2AX Ser139 is a pertinent assay to study genome stability, the cell cycle, DNA repair, and it serves as a biomarker for cancer, and to understand aging. Wild type CHO-K1 cells were used to identify the inducers of Phospho-H2AX Ser 139 from the Tox21 compound collections. Also cytotoxicity of the Tox21 10K compound library against the CHO-K1 cell line was tested by measuring the cell viability using CellTiter-Glo assay (Promega, Madison, WI).\nTox21 Assay Protocol Summary:\nThe CHO-K1 cells suspended in culture medium containing 10% FBS were dispensed at 1000 cells/ 3 ul/well in 1536-well white wall/solid bottom plates (Greiner Bio-One North America, NC) using a Multidrop Combi (Thermo Fisher Scientific Inc., Waltham, MA). After the assay plates were incubated at 37C overnight, 23 nl of compounds at 15 concentrations (from 5-48 columns) or positive control (from 1 to 4 columns) were transferred to the assay plates using a Pintool station (Wako, San Diego, CA) into each well resulting in a final DMSO concentration of 0.76%. After 3hr incubation at 37C, 3 uL/well CellTiter-Glo luminescent cell viability reagent (Promega Corporation, Madison, WI) was added using a Flying Reagent Dispenser (FRD) (Aurora Discovery, CA). After incubation at room temperature for 30 min, the luminescence intensity was read using a ViewLux plate reader (PerkinElmer, Waltham, MA)."}
{"smiles": "C=CCOC(=O)c1ccc(C(=O)OCC=C)c(C(=O)OCC=C)c1", "activity change, negative = cytotoxicity": "-9.35%"}
{"smiles": "OC(CCN1CCCCC1)(c1ccccc1)c1ccccc1", "activity change, negative = cytotoxicity": "-6.62% [at 70.9 µM]"}
{"smiles": "Cc1nc(C)nc(N2C[C@@H](C)N(c3ccnc([C@@H](C)O)n3)[C@@H](C)C2)n1", "activity change, negative = cytotoxicity": "0.0343% [at 70.9 µM]"}
{"smiles": "O=C(/C=C/c1ccccc1)NCCO", "activity change, negative = cytotoxicity": "-7.06% [at 70.9 µM]"}
{"smiles": "C=CCOCC(O)CCl", "note": "(stereo not given)", "activity change, negative = cytotoxicity": "-1.79%"}
{"smiles": "CCC(=O)OCCC(C)CCC=C(C)C", "note": "(stereo not given)", "activity change, negative = cytotoxicity": "0.969%"}
{"smiles": "C[N+](C)(C)CC(O)CCl", "note": "(stereo not given)", "activity change, negative = cytotoxicity": "-4.93%"}
{"smiles": "C[C@H](CCC(=O)O)[C@H]1CC[C@H]2[C@@H]3[C@H](O)C[C@@H]4C[C@H](O)CC[C@]4(C)[C@H]3C[C@H](O)[C@]12C", "activity change, negative = cytotoxicity": "-0.927% [at 70.9 µM]"}
{"smiles": "C=COCCOCCOC=C", "activity change, negative = cytotoxicity": "-2.78%"}
{"smiles": "O=C1c2ccccc2-c2ccccc21", "activity change, negative = cytotoxicity": "-0.439%"}
{"smiles": "Cc1ncc([N+](=O)[O-])n1CC(O)CCl", "note": "(stereo not given)", "activity change, negative = cytotoxicity": "2.45% [at 70.9 µM]"}
{"smiles": "BrC/C=C/CBr", "activity change, negative = cytotoxicity": "1.6% [at 31.6 µM]"}
{"smiles": "CC(=O)c1ccc2c(c1)CCCC2", "activity change, negative = cytotoxicity": "-2.62%"}
{"smiles": "CNC(=O)NC", "activity change, negative = cytotoxicity": "1.5%"}
{"smiles": "CC(C)COC(=O)CCCCC(=O)OCC(C)C", "activity change, negative = cytotoxicity": "-0.851%"}
{"smiles": "Cc1nc2ccccc2c(=O)o1", "activity change, negative = cytotoxicity": "0.114%"}
{"smiles": "Cc1ccccc1C(=O)N1CC/C(=N\\OS(=O)(=O)O)c2ccc(Cl)cc21", "activity change, negative = cytotoxicity": "-0.837% [at 70.9 µM]"}
{"smiles": "CCCCC(C)C(=O)O", "note": "(stereo not given)", "activity change, negative = cytotoxicity": "3.89%"}
{"smiles": "COc1cc2c3cc1Oc1cc(ccc1O)C[C@@H]1c4c(cc(OC)c(O)c4Oc4ccc(cc4)C[C@@H]3N(C)CC2)CC[N+]1(C)C", "activity change, negative = cytotoxicity": "-3.78% [at 70.9 µM]"}
{"smiles": "CCCCOC(=O)C(C)OC(=O)CCC", "note": "(stereo not given)", "activity change, negative = cytotoxicity": "3.01%"}
{"smiles": "O=C(CN1CCN(Cc2ccc3c(c2)OCO3)CC1)N1c2ccccc2Sc2ccccc21", "activity change, negative = cytotoxicity": "1.26% [at 70.9 µM]"}
{"smiles": "Nc1cc(S(=O)(=O)O)ccc1S(=O)(=O)O", "activity change, negative = cytotoxicity": "0.0458%"}
{"smiles": "O=C(COCCOCCOCC(=O)Nc1c(I)cc(I)c(C(=O)O)c1I)Nc1c(I)cc(I)c(C(=O)O)c1I", "activity change, negative = cytotoxicity": "0.617% [at 70.9 µM]"}
{"smiles": "CCCCCCCC[Si](OCC)(OCC)OCC", "activity change, negative = cytotoxicity": "4.53%"}
{"smiles": "Nc1nc(=O)n([C@@H]2O[C@H](CO)[C@@H](O)[C@@H]2F)cc1I", "activity change, negative = cytotoxicity": "-0.515% [at 70.9 µM]"}
{"smiles": "O=C(c1ccc2c(c1)C(=O)OC2=O)c1ccc2c(c1)C(=O)OC2=O", "activity change, negative = cytotoxicity": "-0.761%"}
{"smiles": "O=S(=O)(O)CCO", "activity change, negative = cytotoxicity": "1.75%"}
{"smiles": "O=C1CC[C@H](C(=O)N2CCCCC2)N1", "activity change, negative = cytotoxicity": "3.09% [at 70.9 µM]"}
{"smiles": "OCCCCCCCl", "activity change, negative = cytotoxicity": "0.19%"}
{"smiles": "CO/N=C(/C(=O)N[C@@H]1C(=O)N2C(C(=O)O)=C(Cn3nnc(C)n3)CS[C@H]12)c1csc(N)n1", "activity change, negative = cytotoxicity": "2.17% [at 70.9 µM]"}
{"smiles": "CCC(C)(CCC(C)C)C(=O)[O-].CCC(C)(CCC(C)C)C(=O)[O-].[Zn+2]", "note": "(stereo not given)", "activity change, negative = cytotoxicity": "9.61%"}
{"smiles": "O=CO", "activity change, negative = cytotoxicity": "0.103% [at 14 µM]"}
{"smiles": "Cc1cccc(Nc2ccncc2S(=O)(=O)NC(=O)NC(C)C)c1", "activity change, negative = cytotoxicity": "0.613% [at 70.9 µM]"}
{"smiles": "CCCCCCCCCCCCCC(=O)OC", "activity change, negative = cytotoxicity": "-3.78%"}
{"smiles": "CC(C)(c1ccc(Oc2ccc3c(c2)C(=O)OC3=O)cc1)c1ccc(Oc2ccc3c(c2)C(=O)OC3=O)cc1", "activity change, negative = cytotoxicity": "10.5%"}
{"smiles": "COc1ccc(NS(=O)(=O)c2ccc(N)cc2)nn1", "activity change, negative = cytotoxicity": "0.146% [at 70.9 µM]"}
{"smiles": "CCNC(=O)NCCCOc1cccc(CN2CCCCC2)c1", "activity change, negative = cytotoxicity": "-5.42% [at 70.9 µM]"}
{"smiles": "CC(=O)OCC(=O)[C@@]1(O)[C@H](OC(C)=O)C[C@H]2[C@@H]3CCC4=CC(=O)C=C[C@]4(C)[C@@]3(F)[C@@H](O)C[C@@]21C", "activity change, negative = cytotoxicity": "6.27% [at 70.9 µM]"}
{"smiles": "CCCCCCCCCCCCC1CO1", "note": "(stereo not given)", "activity change, negative = cytotoxicity": "0.141%"}
{"smiles": "Oc1ccccc1Cc1ccccc1O", "activity change, negative = cytotoxicity": "-13.9%"}
